Experimental data reported in PubChem BioAssay AID2013 (Sanford-Burnham Center for Chemical Genomics, 2009).
Screen size: about 290,000 compounds; about 370 (0.13%) were called active. The sample holds actives, similar compounds and a random draw of the others, so the mix is not that of the screen.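 The calls were made as follows: active = spots per cell inhibited over 60%, with over 100 cells counted and total cytoplasm intensity under 500,000; inconclusive = wells with under 100 cells, flagged as likely toxic; inactive = the rest.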 Results with a measured potency or affinity are listed apart.

The compounds below were run against G-protein coupled receptor 55 (Homo sapiens) (UniProt Q9Y2T6) (assay: inhibition of LPI-stimulated GPR55 beta-arrestin translocation – imaging, U2OS, beta-arrestin-GFP, LPI agonist, primary screen (AID 2013;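 also: U2OS cells stably carrying GPR55 and arrestin-GFP stimulated by 5 µM LPI near EC80; imaged beta-arrestin-GFP aggregate spots per cell after agonist stimulation; plate controls were LPI-stimulated DMSO wells for no effect and DMSO wells without LPI for full effect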)). Conditions: LPI antagonism, at 10 µM, active compounds read high.
Chain of G-protein coupled receptor 55 (Homo sapiens) (Q9Y2T6 whole entry, looked up): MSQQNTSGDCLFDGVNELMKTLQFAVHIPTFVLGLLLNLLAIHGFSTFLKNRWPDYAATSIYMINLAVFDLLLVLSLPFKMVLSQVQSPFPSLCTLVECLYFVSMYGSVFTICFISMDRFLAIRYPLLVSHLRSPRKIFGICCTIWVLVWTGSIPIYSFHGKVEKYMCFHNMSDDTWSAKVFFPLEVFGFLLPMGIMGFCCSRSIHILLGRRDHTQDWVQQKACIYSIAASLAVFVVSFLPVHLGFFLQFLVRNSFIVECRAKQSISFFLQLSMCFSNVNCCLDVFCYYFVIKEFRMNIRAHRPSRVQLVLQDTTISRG

inhibition, active:
COc1ccc(NC(C)=O)cc1NC(=O)CN1CCN(C2c3ccccc3-c3ccccc32)CC1 100%
CCC(C)n1c(SCC(=O)NC(=O)c2cccn2C)nc2ccccc2c1=O (stereo unspecified) 99.6%
Oc1ccc(C2=NN(c3ccccc3)C(c3ccc(F)cc3)C2)cc1 (stereo unspecified) 60.3%
CCN(CC(O)CON=C1c2ccccc2-c2ccccc21)S(=O)(=O)c1ccc(Cl)cc1 (stereo unspecified) 80.9%

inhibition, inactive:
Cc1cc(-c2ccccc2)c2c(=O)n(-c3ccccc3)[nH]c2n1 -8.8%
CC(c1ccccc1C(O)(c1ccccc1)c1ccccc1)N(C)C (stereo unspecified) 6.4%
Cc1cc(=O)c(C(=O)O)nn1-c1ccccc1C(F)(F)F -0.4%
CCOC(=O)c1c(CN(C)C)n(-c2ccccc2)c2cc(Br)c(OC)cc12 -15.4%
COc1ccc(NS(=O)(=O)c2ccc3nc(COc4ccc(C#N)cc4)[nH]c3c2)cc1 6%
Cc1ccc(N2CN(CCc3ccccc3)CNC2=S)cc1 5%
COC(=O)CSc1nc(NCC(C)C)nc(N2CCOCC2)n1 -2.9%
O=[N+]([O-])c1ccc(N/N=C2\CC3CC=CC23)cc1 (stereo unspecified) -7.7%
Cc1c(C(=O)NCCN2CCCC(O)C2)oc2c(F)cccc12 (stereo unspecified) 26.6%
CCOc1ccc(Cl)cc1CSc1n[nH]c(C)n1 -12.3%
CC(=O)N1CCc2cc(Br)cc(S(=O)(=O)NCCN3CCCCC3C)c21 (stereo unspecified) 10.5%
CCCCN(CC)C(=O)CSc1nc2c(sc(=S)n2-c2ccc(OCC)cc2)c(=O)[nH]1 6.8%
CCN=C1S/C(=C\c2cn(C(C)=O)nc2-c2ccccc2)C(=O)N1CC -15.2%
Cc1[nH]nc2c1/C(=N/O)CC(c1ccccc1)C2 (stereo unspecified) -5.5%
CCCCn1c(CCC(=O)O)nc2c1c(=O)[nH]c(=O)n2CCC -0.5%
Cc1cccc(Nc2nc(NCc3ccco3)c3ccccc3n2)c1 -2.1%
Cc1cccc(N(C)C(=O)c2cc(S(=O)(=O)N3CCc4ccccc43)cn2C)c1 8.9%
COc1ccc2[nH]cc(C(O)CN3CCC(C(N)=O)CC3)c2c1 (stereo unspecified) 28.7%
O=C(c1cccnc1)N1CCN(C(=O)c2cccc(Cl)c2)CC1 -12.2%
NS(=O)(=O)c1ccc(NC(=O)C(Sc2ccccc2)c2ccccc2)cc1 (stereo unspecified) 12.2%
CCOC(=O)C(C)(C)N(Cc1ccccc1C)S(=O)(=O)c1ccc(Cl)c([N+](=O)[O-])c1 44%
CCN(CC)c1ccc(NC(=O)Cn2c(C(C)NC(=O)c3ccc(C)cc3)nc3ccccc32)cc1 (stereo unspecified) 1.1%
CCC(C)(C)n1nnnc1C(c1cccc(C#N)c1)N1CCN(c2cc(C)ccc2C)CC1 (stereo unspecified) 2.5%
CCOC(=O)c1c(N)sc(C(O)(C(F)(F)F)C(F)(F)F)c1-c1ccc(OC)cc1OC 22.9%
CCS(=O)(=O)c1ccc(-c2csc(-c3ccccc3Cl)n2)c(Cl)c1Cl -11.1%
COC(=O)C1=C(C)NC(=O)CC1c1cccc(Cl)c1Cl (stereo unspecified) 10%
CC(=O)c1ccc(NC(=O)CCc2c(C)nn(-c3ccc(N4CCOCC4)nn3)c2C)cc1 4.4%
O=C(O)c1cccc(S(=O)(=O)Nc2ccc(OCc3ccccc3)cc2)c1 1.6%
CC(C)(C)C1=CC=C(C(C)(C)C)C(=O)C1=O -11.4%
N=c1c2c(-c3ccccc3)c(-c3ccccc3)n(Cc3ccco3)c2ncn1Cc1ccco1 29.6%
O=S1(=O)Cc2cc3ccccc3cc2C1 16.4%
Cc1cc(/C=C2\SC(N)=NC2=O)c(C)n1-c1ccccc1 -9.3%
CCOC(=O)c1cnc(SC)nc1Oc1cccc(NC(=O)c2cccc(Cl)c2Cl)c1 9.1%
Cc1ccc(S(=O)(=O)N(CCCO)CC(O)CON=C2c3ccccc3-c3ccccc32)cc1 (stereo unspecified) 4%
COc1ccc(-c2sc(Nc3ccccc3)n[n+]2-c2ccc(F)cc2)c(OC)c1OC 30%
CCCc1ccc(Oc2cn[nH]c2-c2ccc(O)c(C)c2O)cc1 20.9%
COc1cc(/C=N/NC(=O)c2cc(C3CC3)[nH]n2)ccc1O 6.5%
CCOC(=O)CSc1nc2c(sc(=S)n2-c2ccc(OCC)cc2)c(=O)[nH]1 -5.3%
COc1ccccc1NC(=O)CCN1CC(C)OC(C)C1 (stereo unspecified) 3.2%
Cc1ccccc1NC(=O)Nc1cc(S(N)(=O)=O)ccc1C -2.7%
COc1ccc(Cl)cc1-n1c(C)cc(C=O)c1C -3.7%
Oc1oc(-c2ccc(Br)cc2)nc1C=Nc1ccc(Br)cn1 -0.2%
CCCCn1c(=O)[nH]c(=O)c2c1nc(CN1C(=O)c3ccccc3S1(=O)=O)n2CCC 8.3%
Cn1nc(-c2ccccn2)nc2c(=O)n(C)c(=O)nc1-2 45.9%
Cc1ccc(-n2ncc3c2CC(C)(C)CC3NC(=O)C2CCOCC2)cc1 (stereo unspecified) 9.6%
Cc1cc(/C=C2\SC(=O)N(C)C2=O)c(C)n1-c1ccc(S(N)(=O)=O)cc1 5%
CCOc1ccc(Cl)cc1S(=O)(=O)N1CCC(C(=O)NCC2CCCO2)CC1 (stereo unspecified) -1.1%
CC(=O)Nc1ccc(S(=O)(=O)NCC(=O)OCC(=O)N2CCc3ccccc32)cc1 -1.9%
CN(C)CC(C)(C)CNS(=O)(=O)c1ccc(Cl)s1 2.9%
Cc1nc2ccccc2n1CC(O)Cn1c(C(F)(F)F)nc2ccccc21 (stereo unspecified) 6.6%
COc1ccccc1NC(=S)NC(NC(=O)c1ccco1)C(Cl)(Cl)Cl (stereo unspecified) 3.2%
COc1cccc(NC(=O)COC(=O)C2C3CC4OC(=O)C2C4C3)c1 (stereo unspecified) 2.1%
Cc1cccn2c(=O)c3cc(C(=O)NCc4ccco4)c(=N)n(C(C)C)c3nc12 45.5%
Cc1ccc(S(=O)(=O)N(C)c2ccc(C(=O)NCc3cccnc3)cc2)cc1 11.2%
Cc1ccc(C)c(NC(=S)N2CCC(NC(=O)c3ccccc3)CC2)c1 2.1%
COc1ccc(S(=O)(=O)CC(=O)c2cc3cccc(C)c3oc2=O)cc1 -0.3%
O=C(O)COc1ccccc1/C=C1\SC(=Nc2ccc(F)cc2)N(c2ccc(F)cc2)C1=O 12.7%
